ATXN2 expr inh – reduces ATXN2 reporter expression in HEK-293 cells; HEK-293 ATXN2-luciferase reporter, luminescence, 24 h; Potency, µM (titrated, usually from 57 µM), for the others: at the highest dose activity change, negative = inhibition, most hits filed as inhibitors; hit rate 0.72% among 360,000; AID 1745845; further: on the % scale 0 is the no-effect control and ±100 the full control effect; nearly all actives have a fitted effect of over 55% in size
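qHTS (up to 57 uM final) was run with 24 h compound exposure of reporter cells at 37 °C. Each well was multiplexed: SteadyGlo luminescence measured ATXN2-luciferase expression after a fluorogenic Gly-Phe-AFC viability readout (25 uM final).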
S2 tox – cell viability loss in ATXN counter-screen. Potency, µM (doses to about 56.7 µM), hits mostly cytotoxic. hit rate 0.49% among 400,000. S2 cells (HEK-293 line with an ATXN2-luciferase reporter) viability, CellTiter-Fluor protease fluorescence, 24 h; further: nearly all actives have a fitted effect of over 40% in size
TGFb inhibitor – TGF-b pathway inhibition; HepG2 CAGA-GFP TGF-b/SMAD3 reporter, GFP fluorescence, 18 h; TGF-beta stimulated, 500 pg/mL final; Potency, µM (highest dose often 46.1 µM), for the others: top-dose activity, negative = inhibition, usual class: inhibitors; hit rate 1.2% among 410,000; AID 588855; further: on the % scale 0 is the no-effect control and ±100 the full control effect; nearly all actives have a fitted effect of over 65% in size
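Cell-based qHTS in HEPG2 carrying a CAGA-GFP Smad reporter; compounds added before 500 pg/mL final TGF-beta, 18 h incubation at 37 degrees C, GFP fluorescence quantified per cell by imaging cytometry.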
HepG2 tox – HepG2 cytotoxicity, counter-screen for TGF-b inhibitors | Potency, µM (highest dose often 46.1 µM), without a hit: top-dose activity change, negative = cytotoxicity, usual class: cytotoxic | hit rate 0.76% among 410,000 | HepG2 CAGA-GFP viability, ATP luminescence, 18 h | AID 588856
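HepG2 CAGA-GFP cells (1000/well, DMEM with 1% FBS) received compound, then TGF-beta at 500 pg/mL final, and were incubated 18 hours at 37 degrees C. Viability was read by CellTiter-Glo luminescence. Media-only wells were set as complete cell-killing and DMSO as no toxicity.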
HT1080-NT tox – kills 2HG-producing HT-1080-NT fibrosarcoma cells; HT-1080-NT fibrosarcoma viability, CellTiter-Glo ATP luminescence, 48 h; Potency, µM (highest dose often 46.1 µM), inactives show at the highest dose activity, negative = less viability, usual class: cytotoxic; hit rate 1.6% among 360,000; AID 686970;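 further: NT is the 2HG producing partner of a matched IDH1 knockdown line; 0% = DMSO-treated cells and -100% = media-only wells without cells; nearly all actives have a fitted effect of over 55% in size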
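Viability of the 2HG-overproducing fibrosarcoma line after 48 hours of compound exposure at 37 degrees C was determined by luminescence with CellTiter-Glo, and concentration-effect curves were then fitted and categorized.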
HT1080 IDH1KD tx – toxicity to HT-1080 IDH1 knockdown cells (counter line); HT-1080 IDH1 knockdown viability, ATP luminescence, 48 h; Potency, µM (top dose mostly 46.1 µM), inactives show at the highest dose activity, negative = toxicity, usual class: cytotoxic; hit rate 2% among 360,000; AID 686971;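 further: 0% = DMSO wells and -100% = cell-free medium wells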
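HT-1080-IDH1KD cells (IDH1 knocked down), 750/well in RPMI with 5% FBS, treated with compound 48 h at 37 degrees C. Viability by CellTiter-Glo luminescence, normalised to DMSO and no-cell wells; concentration-response curves classed.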
Starred values were filed as active, the others as inactive; i = inactive; ? = inconclusive; / = no result given. This is a sample that favours compounds with a hit; in the whole collection about 3.9% have one here. The call rests on the fitted dose curve; in most records, active means well fitted curve in the direction sought with a large enough effect; inconclusive means small, poorly fitted or top-dose-only effect, or another doubt; inactive means no such curve, though single readings can be large; an effect the other way counts as inactive or inconclusive. Potency means the concentration at half of the fitted maximal effect.

SMILES	ATXN2 expr inh	S2 tox	TGFb inhibitor	HepG2 tox	HT1080-NT tox	HT1080 IDH1KD tx
CC(NC(=O)c1ccco1)c1nnc2n1CCN(Cc1ccc(N3CCCC3)cc1)CC2 (stereo not given)	/	i	/	/	/	/
COc1ccc(C(=O)N/N=C(\Cc2ncc[nH]2)c2ccccc2)cc1	-30.7%	i	-1.7%	-4.6%	?	?
Cc1ccc(C)c(NC(=O)Cn2ncc3c(C)n(Cc4ccc(F)cc4)c(C)c3c2=O)c1	/	/	-32.6%	-1.5%	/	/
CCNc1ccc(Br)cc(C(=O)/C=C/c2ccc(Cl)cc2)c1=O	22.4µM*	/	-0.5%	-43.0%	?	?
Nc1c(Cl)ncnc1NCCO	/	i	-2.5%	3.5%	6.7%	4.7%
CCN1CCCC1CNC(=O)c1ccc(Sc2ccccc2Cl)c([N+](=O)[O-])c1 (stereo not given)	7.1%	i	3.2%	-20.7%	25.9µM*	?
CCC(C)(C)C1CCc2[nH]nc(C(=O)N/N=C(\C)c3ccco3)c2C1 (stereo not given)	-33.2%	?	14.1µM*	-66.4%	?	?
CCN(CC)CCCCNc1nc2cc(Cl)c(Cl)cc2nc1-c1ccc(-c2cccs2)s1	21.7µM*	/	/	/	/	/
Cc1ccc(NC(=O)c2cc3cccc([N+](=O)[O-])c3[nH]2)cc1	78.4%	i	-14.6%	-15.0%	-5.7%	-4.7%
COc1cc(/C=N/Nc2nc(Nc3ccccc3)nc(N3CCCCC3)n2)ccc1OCC(=O)O	29.6%	?	7.7%	1.2%	2.1%	25.8%
CCCCCCCCCC[n+]1ccc(/C=C/c2c[nH]c3ccccc23)cc1	/	/	259.7%	15.8µM*	/	/
CCCCNc1nc2c(-c3cccc(C)c3)nnn2c2ccccc12	8.1%	i	-11.0%	9.3%	/	/
C[C@H]1C[C@H]2[C@@H]3CCC4=CC(=O)C=C[C@]4(C)[C@@]3(F)[C@@H](O)C[C@]2(C)[C@@]1(O)C(=O)CCl	/	i	/	/	/	/
CCOc1ccc2c(c1)OC(c1ccc(OC)cc1)(C(F)(F)F)NC2=O (stereo not given)	22.5%	?	?	-16.9%	?	4.61µM*
O=C1CC(c2ccccc2)Sc2ccccc2N1Cc1ccc(F)cc1 (stereo not given)	?	?	?	-41.1%	/	/
CCOC(=O)N1CCN(Cc2ccc3c(c2)CN(C(=O)c2ccc4ncccc4c2)CCO3)CC1	/	i	/	/	/	/
N#CC1=C(N)Oc2c(ccc3ccccc23)C1c1cccs1 (stereo not given)	45.2%	?	?	-17.5%	2µM*	1.26µM*
CC(C)NC(=O)NC(=O)COC(=O)c1c2c(nc3ccccc13)CCC2	-34.4%	i	-17.3%	-12.0%	?	25.9µM*
CC(=O)OCCNc1cc(Sc2nc3ccccc3[nH]2)c2nonc2c1[N+](=O)[O-]	-87.9%	?	?	-31.6%	-37.0%	18.4µM*
COc1ccc(OC)c2sc(N(CCN(C)C)C(=O)/C=C/c3cccs3)nc12	?	/	?	15.8µM*	18.4µM*	16.4µM*
C=CC(C)(C)c1c(O)c(CC=C(C)C)c(O)c2c(=O)c3ccc(O)c(O)c3oc12	?	28.2µM*	11.2µM*	14.1µM*	?	14.6µM*
Nc1nc2ccccc2cc1C(=O)NCc1ccc(Cl)cc1Cl	?	?	/	/	?	-25.9%
CCOC(=O)c1cc(-c2ccccc2)n(-c2cccc(C(=O)Nc3cccc(F)c3)c2)c1C	/	/	?	-35.5%	/	/
CCCN1CCC(=O)N(C(CSc2ccc(OC)cc2)CC(C)C)CC1 (stereo not given)	/	/	3.7%	-22.5%	/	/
CCOC(=O)C1=C(CC)Nc2ccccc2N=C1NC(=O)c1cc(C)on1	4.5%	i	0.0%	-24.3%	-10.5%	-1.9%
O=C(NCCCN1CCN(c2ccc(F)cc2)CC1)NC12CC3CC(CC(C3)C1)C2	?	i	3.6%	-11.2%	16.4µM*	14.6µM*

Screening results as filed in PubChem BioAssay.
